Values without a mark were called inactive. Records with an inconclusive call do not appear. Activity calls are given as the source filed them. Unless noted, the call rests on the fitted dose curve.

The nature of assay [1]: Nuclear factor erythroid 2-related factor 2/antioxidant responsive element (Nrf2/ARE) small molecule agonists: qHTS cell viability counter screen in human keratinocytes (AID 1919968; active means well fitted curve in the direction sought with a large enough effect in the repeat runs; an effect the other way counts as inactive or inconclusive; further: nearly all actives have a fitted effect of over 55% in size; further: potency means the concentration at half of the fitted maximal effect). An outline of the steps:
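Fluorescence read-out from CellTiter-Fluor after 1 h at 37 C. Wells held HaCaT-derived ARE-luciferase reporter cells (1,500/well) treated 23 h with DMSO-dissolved compounds. Run in the same wells as the luciferase agonist read.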
(In general: Quantitative high-throughput screening tests each substance at several concentrations.)

A short description of assay [2]: Nuclear factor erythroid 2-related factor 2/antioxidant responsive element (Nrf2/ARE) small molecule agonists: luciferase reporter gene qHTS assay in human keratinocytes (AID 1919969). Further: nearly all actives have a fitted effect of over 35% in size. Further: potency means the concentration at half of the fitted maximal effect. For orientation: A reporter such as luciferase makes a cellular process visible.
Assay [3] concerns the target KiSS-1 receptor (Homo sapiens) (UniProt Q969F8). Nature of the assay: Human kisspeptin (KISS1R) small molecule agonists, calcium flux assay in KISS1R-HEK293 cells (AID 1920064; active means well fitted curve in the direction sought with a large enough effect in the repeat runs; an effect the other way counts as inactive or inconclusive). An outline of the steps:
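Calcium flux read-out: kinetic fluorescence at Ex/Em=480/540, 1 s intervals over 3 min, after pin-tool compound addition to dye-loaded KISS1R-HEK293 cells. Fifteen concentrations, triplicates.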
On the technique in general: Calcium flux is commonly read through the fluorescence of an indicator in the cells.

A short description of assay [4]: p53 small molecule agonists, cell-based qHTS assay with human liver microsomes (AID 1963577). An outline of the steps: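 Compounds act here after metabolic activation: human liver microsomes and NADPH, both at 0.5 mg/mL final, were co-added to p53RE-bla cells. Incubation ran 16 h at 37 C, followed by LiveBLAzer detection.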
The nature of assay [5]: p53 small molecule agonists, cell-based qHTS assay with rat liver microsomes (AID 1963578). The procedure, abridged:
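Read-out is beta-lactamase reporter fluorescence (LiveBLAzer, 2 h, room temperature, dark) in p53RE-bla cells treated 16 h at 37 C with compound, rat liver microsomes and NADPH, both 0.5 mg/mL final.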

Assay [6] in a line: p53 small molecule agonists, cell-based qHTS assay with human liver microsomes: qHTS cell viability counter screen (AID 1963579). Further: nearly all actives have a fitted effect of over 45% in size. Further: potency means the concentration at half of the fitted maximal effect. An outline of the steps:
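Cells carrying the p53 response-element beta-lactamase reporter are treated for 16 h at 37 C with test compounds in the presence of human liver microsomes and NADPH (both 0.5 mg/mL final); ATP-based CellTiter-Glo luminescence then reports viability.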

Assay [7] in a line: p53 small molecule agonists, cell-based qHTS assay with rat liver microsomes: qHTS cell viability counter screen (AID 1963580). Further: nearly all actives have a fitted effect of over 45% in size. The procedure, abridged: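 Rat liver microsome (0.5 mg/mL final) and NADPH (0.5 mg/mL final) co-incubation with compounds for 16 h at 37 C on HCT-116 p53RE-bla cells; cytotoxicity taken from intracellular ATP luminescence.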
Assay [8] can be described thus: p53 small molecule agonists, cell-based qHTS assay: qHTS cell viability counter screen (AID 1963581). Further: nearly all actives have a fitted effect of over 45% in size. An outline of the steps: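 Cytotoxicity read-out: ATP-based luminescence (CellTiter-Glo, 30 min RT) measured in the same wells as the p53 reporter assay, HCT-116 p53RE-bla cells, 16 h compound exposure at 37 C.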
The nature of assay [9]: p53 small molecule agonists, cell-based qHTS assay (AID 1963582; active means well fitted activation curve with a large enough effect in the signal ratio in the repeat runs, not every such curve was filed as active; the % refers to the signal ratio). The procedure, abridged: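 Fluorescence intensity read-out of a beta-lactamase reporter under a p53 response element. Cells were exposed to DMSO-dissolved compounds for 16 h at 37 C, then developed with FRET substrate for 2 h at RT.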
The target of assay [10] is 5-hydroxytryptamine receptor 2A (Homo sapiens) (UniProt P28223). Nature of the assay: 5-hydroxytryptamine receptor 2A (HTR2A) small molecule antagonists, cell-based qHTS assay (AID 1963586). Further: nearly all actives have a fitted effect of over 45% in size. An outline of the steps: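 CHO cells stably expressing human HTR2A were plated for 18 h at 37 C, then loaded with calcium dye for 1 h. Compounds were preincubated 5 min at room temperature before DOI (4 nM solution) was added. Kinetic fluorescence was read for 3 min.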

For assay [11] the target is unchanged. The experiment in a line: 5-hydroxytryptamine receptor 2A (HTR2A) small molecule agonists, cell-based qHTS assay (AID 1963587). Further: nearly all actives have a fitted effect of over 30% in size. Further: potency means the concentration at half of the fitted maximal effect. The procedure, abridged:
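Kinetic calcium-flux fluorescence (2 min, 1 sec intervals) after compound addition in agonist mode. HTR2A-CHO cells were cultured 18 h, then dye-loaded 1 h at 37 C.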

Assay [12] addresses Muscarinic acetylcholine receptor M1 (Homo sapiens) (UniProt P11229). Nature of the assay: Cholinergic receptor muscarinic 1 (CHRM1) small molecule agonists, cell-based qHTS assay (AID 1963589). Further: nearly all actives have a fitted effect of over 35% in size. The procedure, abridged:
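Calcium flux read-out: kinetic fluorescence at 1 sec intervals after pin-tool compound addition to dye-loaded CHRM1-CHO cells (human M1). Agonist mode; 15 concentrations tested in triplicate independent runs.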

Assay [13] in a line: cAMP Responsive Elements (CRE) small molecule antagonists, cell-based qHTS assay (AID 1963591; active means well fitted inhibition curve with a large enough effect in the signal ratio in the repeat runs, not every such curve was filed as active; the % refers to the signal ratio). The procedure, abridged:
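HEK293T CRE-bla; 18 h preincubation; compound pin-transfer; NKH477 0.25 uM final, 3 h, 37 C; LiveBLAzer FRET substrate 2 h RT.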

Assay [14] concerns the target D(2) dopamine receptor (Homo sapiens) (UniProt P14416). The experiment in a line: Dopamine D2 receptor (DRD2) small molecule agonists, cell-based qHTS assay (AID 1963594). Further: nearly all actives have a fitted effect of over 35% in size. An outline of the steps:
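cAMP accumulation in DRD2-HEK293 cells measured by HTRF after 1 h detection; compounds added 10 min before NKH477 (200nM […]) forskolin-analogue stimulation, 30 min at room temperature, with Ro20-1724 present at 0.1 mM final.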

Assay [15] has the same target. The experiment in a line: Dopamine D2 receptor (DRD2) small molecule antagonists, cell-based qHTS assay (AID 1963595; active means well fitted inhibition curve with a large enough effect in the signal ratio in the repeat runs, with a control signal flat; the % refers to the signal ratio). An outline of the steps: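 DRD2-HEK293; 0.1 mM Ro20-1724; cpd 10 min RT; NKH477 200 nM + quinpirole 12 nM, 30 min RT; HTRF cAMP (cAMP-d2/anti-cAMP cryptate), 665/620 nm ratio after 1 h.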
Assay [16] addresses Gonadotropin-releasing hormone receptor (Homo sapiens) (UniProt P30968). The experiment in a line: Human gonadotropin-releasing hormone receptor (GnRHR) small molecule agonists, calcium flux assay in GnRHR-HEK293 cells (AID 1920063). Further: nearly all actives have a fitted effect of over 35% in size. The procedure, abridged:
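Calcium-dye fluorescence, Ex/Em=480/540, recorded every 1 sec over 3 min after compound addition to GnRHR-HEK293 cells. Cells had been seeded 18 hours earlier and dye-loaded for 1 hour at 37 C. Fifteen concentrations, triplicates.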

The nature of assay [17]: G protein-coupled receptor (GPCR) small molecule agonists, calcium flux assay: HEK293 wild type cell line counter screen (AID 1920065). Further: potency means the concentration at half of the fitted maximal effect. An outline of the steps: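 Agonist mode; 18 h seeding at 37 C, 1 h dye load at 37 C; compounds pinned from DMSO, ATP as positive control; kinetic fluorescence 480/540 nm, 3 min, 1 s reads; 15 concentrations, triplicate.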
A short description of assay [18]: cAMP Responsive Elements (CRE) small molecule agonists, cell-based qHTS assay (AID 1963590). An outline of the steps:
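Beta-lactamase reporter readout: LiveBLAzer B/G FRET substrate, 2 h at room temperature, added after 3 h compound treatment of CRE-bla HEK 293T cells at 37 C/5% CO2.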

The target of assay [19] is Beta-2 adrenergic receptor (Homo sapiens) (UniProt P07550). The experiment in a line: Adrenergic beta2 receptor (ADRB2) small molecule antagonists, cell-based qHTS assay (AID 1963592). Further: series mostly up to about 92 µM; nearly all actives have a fitted effect of over 50% in size. An outline of the steps:
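Assay format: CHO-ADRB2 cells, 18-20hr seeding at 37C/5% CO2, then compound plus 1nM isoproterenol agonist mix for 0.5hr RT. Homogeneous time-resolved fluorescence cAMP detection after 1hr, expressed as 665/615 nm ratio.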

Assay [20] has as its target Muscarinic acetylcholine receptor M1 (Homo sapiens) (UniProt P11229). The experiment in a line: Cholinergic receptor muscarinic 1 (CHRM1) small molecule antagonists, cell-based qHTS assay (AID 1963588). Further: nearly all actives have a fitted effect of over 40% in size. An outline of the steps: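 Compounds were tested at 15 concentrations in three independent runs. Dye-loaded CHRM1-CHO cells were exposed 5 min at room temperature before stimulation by acetylcholine added at 50nM. Intracellular calcium was read kinetically on FDSS for 3 min.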

Chain of KiSS-1 receptor (Homo sapiens) (Q969F8 whole entry, looked up): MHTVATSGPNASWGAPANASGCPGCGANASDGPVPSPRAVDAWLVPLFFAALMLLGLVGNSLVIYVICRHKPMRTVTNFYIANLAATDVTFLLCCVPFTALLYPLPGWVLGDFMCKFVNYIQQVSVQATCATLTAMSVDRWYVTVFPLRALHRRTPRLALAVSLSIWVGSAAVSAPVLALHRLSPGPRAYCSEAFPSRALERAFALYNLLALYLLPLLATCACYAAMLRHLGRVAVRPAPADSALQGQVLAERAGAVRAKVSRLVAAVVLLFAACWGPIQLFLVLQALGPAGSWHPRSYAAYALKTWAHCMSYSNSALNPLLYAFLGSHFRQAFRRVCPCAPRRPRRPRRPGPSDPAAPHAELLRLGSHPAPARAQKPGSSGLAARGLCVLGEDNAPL
Chain of D(2) dopamine receptor (Homo sapiens) (P14416 whole entry, looked up): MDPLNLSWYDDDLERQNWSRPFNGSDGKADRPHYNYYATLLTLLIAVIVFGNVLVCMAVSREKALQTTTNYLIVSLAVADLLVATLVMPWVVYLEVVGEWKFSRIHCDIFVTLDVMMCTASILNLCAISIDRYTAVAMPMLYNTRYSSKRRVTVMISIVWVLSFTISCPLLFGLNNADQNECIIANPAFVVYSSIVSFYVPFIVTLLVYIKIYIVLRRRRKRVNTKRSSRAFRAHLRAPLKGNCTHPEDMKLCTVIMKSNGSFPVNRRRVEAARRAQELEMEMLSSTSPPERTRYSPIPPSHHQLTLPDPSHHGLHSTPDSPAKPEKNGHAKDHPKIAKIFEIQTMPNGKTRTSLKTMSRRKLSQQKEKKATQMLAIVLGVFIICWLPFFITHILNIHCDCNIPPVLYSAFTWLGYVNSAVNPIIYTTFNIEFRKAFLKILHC
Chain of Beta-2 adrenergic receptor (Homo sapiens) (P07550 whole entry, looked up): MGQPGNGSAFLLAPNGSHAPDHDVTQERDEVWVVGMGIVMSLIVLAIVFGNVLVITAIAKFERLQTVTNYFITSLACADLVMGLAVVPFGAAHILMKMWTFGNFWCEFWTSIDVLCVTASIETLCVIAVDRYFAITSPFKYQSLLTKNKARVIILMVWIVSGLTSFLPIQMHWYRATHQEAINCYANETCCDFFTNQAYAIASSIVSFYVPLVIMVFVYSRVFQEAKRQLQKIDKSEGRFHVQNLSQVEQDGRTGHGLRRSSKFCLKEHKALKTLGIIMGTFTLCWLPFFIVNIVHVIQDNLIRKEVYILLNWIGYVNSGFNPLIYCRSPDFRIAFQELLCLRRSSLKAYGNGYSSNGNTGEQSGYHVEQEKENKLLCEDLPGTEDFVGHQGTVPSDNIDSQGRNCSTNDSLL
Chain of 5-hydroxytryptamine receptor 2A (Homo sapiens) (P28223 whole entry, looked up): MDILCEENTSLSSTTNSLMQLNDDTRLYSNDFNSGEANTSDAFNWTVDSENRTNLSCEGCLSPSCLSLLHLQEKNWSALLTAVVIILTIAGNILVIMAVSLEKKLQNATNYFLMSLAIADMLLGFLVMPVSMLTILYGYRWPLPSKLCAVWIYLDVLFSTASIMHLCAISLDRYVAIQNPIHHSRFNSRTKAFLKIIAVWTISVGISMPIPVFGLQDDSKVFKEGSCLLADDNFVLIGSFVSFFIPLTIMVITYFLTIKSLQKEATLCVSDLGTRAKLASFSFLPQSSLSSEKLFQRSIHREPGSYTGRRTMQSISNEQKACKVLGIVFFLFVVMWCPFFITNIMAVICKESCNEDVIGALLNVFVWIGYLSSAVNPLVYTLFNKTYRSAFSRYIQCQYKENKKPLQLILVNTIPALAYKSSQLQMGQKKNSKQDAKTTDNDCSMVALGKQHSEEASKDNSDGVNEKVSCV
Chain of Muscarinic acetylcholine receptor M1 (Homo sapiens) (P11229 whole entry, looked up): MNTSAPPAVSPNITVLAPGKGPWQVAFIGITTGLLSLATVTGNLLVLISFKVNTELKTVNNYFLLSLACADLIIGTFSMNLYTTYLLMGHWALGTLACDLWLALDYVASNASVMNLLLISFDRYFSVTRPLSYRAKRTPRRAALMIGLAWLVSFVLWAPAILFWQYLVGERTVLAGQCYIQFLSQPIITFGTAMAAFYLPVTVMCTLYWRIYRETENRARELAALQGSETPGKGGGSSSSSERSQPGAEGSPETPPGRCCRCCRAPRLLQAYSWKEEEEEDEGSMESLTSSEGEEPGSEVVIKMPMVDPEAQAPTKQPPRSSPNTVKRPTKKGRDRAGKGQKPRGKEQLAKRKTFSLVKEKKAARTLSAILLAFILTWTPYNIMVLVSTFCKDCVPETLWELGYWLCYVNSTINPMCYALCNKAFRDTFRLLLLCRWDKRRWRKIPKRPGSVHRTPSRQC
Chain of Gonadotropin-releasing hormone receptor (Homo sapiens) (P30968 whole entry, looked up): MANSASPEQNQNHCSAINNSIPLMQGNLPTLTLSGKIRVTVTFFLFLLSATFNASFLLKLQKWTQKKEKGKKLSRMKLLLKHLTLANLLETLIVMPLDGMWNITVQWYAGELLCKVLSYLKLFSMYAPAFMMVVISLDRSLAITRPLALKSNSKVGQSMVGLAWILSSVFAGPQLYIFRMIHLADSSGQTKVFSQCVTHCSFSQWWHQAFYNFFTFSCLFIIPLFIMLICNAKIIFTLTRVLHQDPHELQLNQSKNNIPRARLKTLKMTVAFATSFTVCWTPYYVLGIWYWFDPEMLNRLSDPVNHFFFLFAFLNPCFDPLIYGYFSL

For `Nc1c(Cl)c(F)nc(OCC(=O)O)c1Cl`, the Potency entry in assay [1], in assay [2], in assay [3], in [4], in assay [5] and in assay [6] was “inactive” in each case. Besides, the Potency result in assay [7], in assay [8], in assay [9], in assay [10], in assay [11] and in assay [12] was “inactive” in each case. For the same compound, the Potency entry in assay [13], in assay [14] and in assay [15] was “inactive” each time.

Regarding `CN1CCC(O)(c2ccc(F)cc2)C(C(=O)c2ccc(F)cc2)C1` (configuration not stated), the Potency entry in [1], in assay [16], in assay [3], in assay [17], in [4] and in assay [5] was “inactive” throughout. Besides, the Potency entry in assay [6], in assay [7], in [8], in assay [9], in assay [10] and in assay [11] was “inactive” in each case. For the same compound, the Potency result in [12], in assay [18], in assay [13], in [19], in assay [14] and in assay [15] was “inactive” throughout.

As for `N#CC(C#N)=NNc1cccc(Cl)c1`, the Potency in [1] was 8.63 µM (active); in assay [2] it was 7.7 µM (active); in assay [17], 2.45 µM (active); in assay [6], 5.13 µM (active). Further, the Potency result in assay [4], in assay [5], in assay [9], in assay [10], in assay [11] and in [20] was “inactive” throughout. Moreover, the Potency entry in assay [12], in [14] and in assay [15] was “inactive” in each case.

Consider `CCCN1CCC[C@@H]2Cc3nc(N)ncc3C[C@H]21`, for which the Potency result in assay [1], in [2], in [17], in assay [4], in [5] and in [6] was “inactive” in each case. Also, the Potency result in [8], in assay [9], in assay [10], in assay [20], in [12] and in assay [18] was “inactive” in each case. The Potency entry in [13], in [19] and in assay [15] was “inactive” throughout. Also, in assay [11], the Potency was 8.49 µM (active).

Take `Cc1nc2ccccc2c(=O)n1-c1ccccc1Cl`: the Potency entry in assay [1], in assay [2], in [3], in assay [4], in assay [5] and in [6] was “inactive” throughout. Moreover, the Potency result in assay [7], in [8], in assay [10], in assay [11], in assay [20] and in assay [12] was “inactive” in each case. The Potency result in assay [18], in assay [13], in assay [14] and in assay [15] was “inactive” each time.

On to `CC(C)CCCCCCCOC(=O)c1ccccc1C(=O)OCCCCCCCC(C)C`, for which the Potency entry in assay [1], in [2], in [17], in assay [4], in [5] and in [6] was “inactive” throughout. Also, the Potency result in assay [7], in assay [9], in assay [10], in assay [11], in [20] and in [12] was “inactive” each time. Besides, the Potency entry in [13], in assay [19], in [14] and in assay [15] was “inactive” throughout.

For the compound `CCOP(=O)(NC(C)C)Oc1ccc(SC)c(C)c1` (configuration not stated), the Potency result in [1], in assay [3], in [17], in assay [9], in assay [10] and in assay [20] was “inactive” in each case. Besides, the Potency result in assay [12] and in [15] was “inactive” in each case. Further, the Potency in assay [2] is 15.4 µM (active).

As for `COc1ccc2c(c1OC)C(=O)O[C@H]2[C@@H]1c2cc3c(cc2CCN1C)OCO3`, the Potency result in [1], in [2], in [3], in assay [4], in assay [5] and in assay [6] was “inactive” throughout. Also, the Potency entry in [7], in assay [8], in assay [10], in [11], in assay [18] and in assay [13] was “inactive” each time. The Potency result in [19] and in assay [15] was “inactive” each time.

Values taken from PubChem BioAssay (Tox21).
